# Screens from PubChem.
# FLuc counter = qHTS profiling assay for firefly luciferase inhibitor/activator using purifed enzyme and Km concentrations of substrates (counterscreen for miR-21 project); Luciferin 4-monooxygenase (Photinus pyralis), P08659; purified FLuc, Km substrates, luminescence inhibition; Potency, µM (top dose mostly 57.5 µM), hits mostly inhibitors; 360,000 tested, 6.9% active; AID 588342, 2011; note: nearly all actives have a fitted effect of over 55% in size
# Target sequence (P08659 whole entry, looked up): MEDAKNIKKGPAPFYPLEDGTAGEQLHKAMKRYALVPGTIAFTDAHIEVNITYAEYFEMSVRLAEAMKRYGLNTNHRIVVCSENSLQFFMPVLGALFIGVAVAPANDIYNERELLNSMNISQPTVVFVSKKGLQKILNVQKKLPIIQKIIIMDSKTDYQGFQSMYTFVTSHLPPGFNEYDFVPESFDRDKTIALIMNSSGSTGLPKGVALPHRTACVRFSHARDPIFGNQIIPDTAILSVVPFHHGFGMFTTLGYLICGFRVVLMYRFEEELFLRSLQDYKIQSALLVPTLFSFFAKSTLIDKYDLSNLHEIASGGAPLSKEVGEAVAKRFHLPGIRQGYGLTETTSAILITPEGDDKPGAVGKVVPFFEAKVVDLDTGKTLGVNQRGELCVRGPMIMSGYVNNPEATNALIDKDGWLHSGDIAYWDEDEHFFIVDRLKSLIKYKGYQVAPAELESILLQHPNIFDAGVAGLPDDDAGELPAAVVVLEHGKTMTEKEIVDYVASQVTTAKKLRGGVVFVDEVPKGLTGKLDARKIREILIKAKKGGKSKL
#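 Purified P. pyralis luciferase (10nM final) with 10uM D-luciferin and 10uM ATP (Km levels) in 50mM Tris acetate pH 7.5, 10mM Mg acetate, 0.01% Tween-20, 0.05% BSA; qHTS 6-point titration, ~60 µM downward; luminescence read.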
# Rab9 prom act = qHTS Assay for Rab9 Promoter Activators; Huh7 Rab9 promoter-luciferase reporter, luminescence, 24 h; Potency, µM (titrated, usually from 9.22 µM), actives largely listed as activators; 320,000 tested, 2.8% active; AID 485297, 2010; note: nearly all actives have a fitted effect of over 60% in size
#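 Stable Rab9-luc Huh7, 1500 cells/well, 2 h settle; cmpd in DMSO, 24 h, 37 °C/5% CO2; luciferase reagent 10 min RT; luminescence.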
# SMN2 splice up = qHTS Assay for Enhancers of SMN2 Splice Variant Expression. Potency, µM (doses to about 46.1 µM), usual class: activators. HEK293 SMN2-luciferase splicing reporter, luminescence, 30-36 h. AID 1458, 2008. 210,000 tested, 2.8% active; note: nearly all actives have a fitted effect of over 55% in size
#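 HEK293 cells carry an SMN2 minigene-luciferase reporter in which exon 7 inclusion puts luciferase in frame. Cells were seeded at 2000 cells/well, attached for 10-12 hours, then exposed to compounds for 30-36 hours at 37C before ONE-Glo luminescence.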
# NPC1 prom act = qHTS Assay for NPC1 Promoter Activators; Huh7 NPC1 promoter luciferase reporter, 24 h; 320,000 tested, 2.4% active; Potency, µM (series often up to 9.22 µM), usual class: activators; note: nearly all actives have a fitted effect of over 60% in size
#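 In 1536-well qHTS, Huh7 cells harboring an NPC1 promoter–luciferase construct received compound for 24 h; activation was quantified by luminescence following luciferase reagent addition.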
# ELG1 repair inh = qHTS screen for small molecules that inhibit ELG1-dependent DNA repair in human embryonic kidney (HEK293T) cells expressing luciferase-tagged ELG1; 330,000 tested, 2.3% active; Potency, µM (doses to about 46.1 µM), actives largely listed as inhibitors; HEK293T ELG1-luciferase reporter, luminescence, 16 h; DNA damage induced by 5-fluorouridine; note: nearly all actives have a fitted effect of over 55% in size
#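 Overnight (16 hr) co-exposure of 2,000 cells/well to 5-fluorouridine and compound at 37 °C preceded detection. Luciferase was quantified via ONE-Glo luminescence; loss of signal denotes inhibition.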
# ELG1 genotox = qHTS screen for small molecules that induce genotoxicity in human embryonic kidney (HEK293T) cells expressing luciferase-tagged ELG1; HEK293T ELG1-luciferase reporter, luminescence, 16 h; Potency, µM (highest dose often 46 µM), usual class: activators; 330,000 tested, 1.3% active; note: nearly all actives have a fitted effect of over 60% in size
#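 16 hr compound incubation (37 °C, 5% CO2) of HEK293T cells carrying luciferase-tagged ELG1; luciferase then measured by ONE-Glo luminescence after 30 min at RT.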
# A number is an active result; i = inactive; ? = inconclusive; nt = no result given; [ ] = dose if it differs, or a comment. Only some compounds are listed: those with a hit (about 9.2% of all), similar ones and a draw of the others. Calls come from the whole dose curve; as a rule, active = well fitted curve in the direction sought with a large enough effect; inconclusive = small, poorly fitted or top-dose-only effect, or another doubt; inactive = no such curve, though single readings can be large; an effect the other way counts as inactive or inconclusive.
SMILES,FLuc counter,Rab9 prom act,SMN2 splice up,NPC1 prom act,ELG1 repair inh,ELG1 genotox
Cc1nc(COc2ccccc2Cl)sc1-c1ccnc(N)n1,11µM,i,nt,i,i,i
COc1ccc(CCNC(=O)c2ccc(Cl)cc2Cl)cc1,17µM,i,i,i,i,i
CN1CCN(Cc2ccc(OCc3ccccc3)cc2)CC1,13.5µM,?,i,?,?,?
Cc1cc(C)cc(NC(=O)C(OC(=O)c2ccc(NC(=O)CC#N)cc2)c2ccccc2)c1 (stereo unspecified),i,i,nt,i,i,i
CCOC(=O)c1csc(NC(=O)Nc2cccc(Cl)c2)n1,i,i,i,i,i,i
CN(C)c1ncnc2c1ncn2C1OC(CO)C(O)C1O (stereo unspecified),i,i,5.6µM,i,?,i
NC(=O)C1CCCN(C(=O)CCc2nnc(C3(c4ccc(Cl)cc4)CCC3)o2)C1 (stereo unspecified),i,i,nt,i,i,i
CCc1nc(C)c(C(=O)N2CCCC(C(=O)Nc3cccc(-c4cccc(C)c4)c3)C2)o1 (stereo unspecified),?,i,nt,i,?,i
Cc1ccc(S(=O)(=O)c2nc(-c3cccs3)oc2SC(C)c2ccccc2)cc1 (stereo unspecified),i,nt,i,nt,nt,nt
CC[C@]12c3[nH]c4ccc(OC)cc4c3CCN1C(=O)C(CC(=O)NCc1ccco1)C[C@@H]2C(=O)N1CCN(C(=O)c2ccco2)CC1 (stereo partly specified),nt,nt,nt,nt,i,i
CN(C)CC(C(=O)c1ccccc1)c1ccccc1 (stereo unspecified),i,i,i,i,16µM,i
COC(=O)c1ccc(C(NC(=O)OCc2ccccc2)/C(C)=C/[C@@H](C)C(=O)NCc2nn(-c3ccccc3)nc2C)cc1 (stereo partly specified),nt,nt,i,nt,nt,nt
CN(Cc1cnccn1)C(=O)CC1C(=O)NCCN1Cc1ccc(F)cc1Cl (stereo unspecified),i,i,nt,i,i,i
CCN1CCN(Cc2ccc(OC)c(OCc3ccccc3)c2)CC1,i,nt,i,nt,nt,nt
O=C(COC(=O)c1ccc[nH]c1=O)c1ccc(Cl)s1,15µM,i,i,i,i,i
O=C(Nc1ccn(Cc2ccccc2)n1)c1cccc(Cn2cc([N+](=O)[O-])cn2)c1,15µM,i,i,i,?,i
O=c1[nH]cc(CS(=O)(=O)Cc2c[nH]c(=O)[nH]c2=O)c(=O)[nH]1,nt,nt,i[9.22 µM],nt,nt,nt
Cc1nc(/N=C\c2ccc(N(C)C)cc2)sc1C,0.301µM,i,nt,i,i,i
CCCc1cc(C(=O)NCc2ccccc2)no1,?,i,?,i,?,23µM
Cc1sc2nc3c(SC(C)C(=O)O)cc(C(=O)c4ccccc4O)cn3c(=O)c2c1C (stereo unspecified),21.3µM,i,i,i,i,i
COCCNC(=O)c1c[nH]c2ccc(S(=O)(=O)N3CCc4ccccc43)cc2c1=O,i,i,nt,i,10µM,i
Cc1nc(N2CCN(S(=O)(=O)c3cccc4nonc34)CC2)c2c3c(sc2n1)CCCC3,i,i,i,i,18.4µM,i
O=C1CN(C(=O)c2c(F)cccc2Cl)C(c2ccc(F)cc2)c2cc(Br)ccc2N1 (stereo unspecified),i,nt,i,nt,nt,nt
Cc1cccc(NC(=O)Nc2ccccc2)n1,12µM,?,nt,?,?,?
Cc1cccc(CCNC(=O)c2ccc3c(c2)nc2n3CCOC2)c1,15.1µM,nt,nt,nt,nt,nt
SMILES,FLuc counter,Rab9 prom act,SMN2 splice up,NPC1 prom act,ELG1 repair inh,ELG1 genotox
CC(=O)Oc1c(/C=C(\C#N)C(N)=O)[nH]c2ccccc12,?,i,i,i,20.6µM,i
CC(C)(C)[Si](C)(C)c1c2c(nc3ccc(OCc4ccccc4)cc13)-c1cccc(=O)n1C2,nt,nt,i,nt,nt,nt
COc1ccc(OC)c(NC(=O)c2cc3n(n2)C(C(F)(F)F)CC(c2ccc4c(c2)OCO4)N3)c1 (stereo unspecified),i,i,i,i,i,i
CN(C(=O)COC(=O)c1cccc(S(=O)(=O)N2CCOCC2)c1)C1CCS(=O)(=O)C1 (stereo unspecified),i,i,nt,i,i,i
Cc1nc2c(C(=O)NCc3ccc4c(c3)OCO4)cnn2c(C)c1Cc1ccc(F)cc1Cl,i,i,i,i,20.6µM,i
Cc1cccc(Cn2c(SCc3ccc(C(=O)NCCc4ccccc4)cc3)nc3cccnc32)c1,i,nt,nt,nt,nt,nt
Cc1cccc(N/N=C2/COC(C)(C)CC2=O)c1,8.5µM,3.2µM,18µM,3.2µM,?,?
O=C(O)/C=C/c1ccc2ccccc2n1,i,i,i,i,i,i
O=C(Nc1ccccc1)N1CCN(C(=O)c2nsc3ccccc23)CC1,i,nt,nt,nt,nt,nt
O=C(/C=C/c1cccc(Cl)c1)c1ccc([N+](=O)[O-])o1,i,i,nt,i,7.3µM,i
COCCn1c(CN2CCc3ccccc3C2)nc2c1c(=O)n(C)c(=O)n2C,i,i,i,i,6.51µM,i
CS(=O)(=O)c1ccc(C(=O)Nc2cccc(-c3nc4ccccc4[nH]3)c2)cc1,24µM,i,nt,i,i,i
CC(C)C[C@@H](CSc1ccc(Br)cc1)N1CCN(C)CCC1=O,19µM,?,nt,3.55µM,?,?
CCOC(=O)c1sc(NC(=S)NC(=O)c2ccccc2)nc1C,?,i,?,i,?,?
CC1CCCC(C)N1C(=O)c1ccc(S(=O)(=O)NCc2ccco2)cc1 (stereo unspecified),i,i,nt,i,12µM,i
COC(=O)c1ccc(/C=C/c2nc3ccccc3c(=O)[nH]2)cc1,0.675µM,1.12µM,nt,0.501µM,?,?
CCOc1ccc(-c2cn3nc(CC(C)C)sc3n2)cc1,2.7µM,nt,i,nt,nt,nt
Cc1cc(OC(=O)c2ccccc2Cl)cc(=O)n1C,15µM,i,i,i,?,i
CCC(O)c1cc2c(cc1NC(=O)c1cccc(Br)c1)OCCO2 (stereo unspecified),i,nt,i,nt,nt,nt
CCc1cc(/C(Cc2csc(C)n2)=N/O)c(O)cc1O,i,i,i,i,?,i
CC1(C)CC(=O)c2cnc(N3CCN(c4ccccc4)CC3)nc2C1,i,i,i,i,i,i
CCc1ccc(-c2cc(C(=O)N/N=C/c3ccco3)[nH]n2)cc1,?,i,i,i,i,i
Cc1ccc(NC(=O)Cc2ccc(Cl)cc2)cc1S(=O)(=O)N1CCCCCC1,i,i,nt,i,11µM,i
CCN(c1ccccc1)S(=O)(=O)c1ccc(Cl)c(NC(=O)CSc2nncs2)c1,i,i,i,i,?,i
COc1ccc2oc(C(=O)Nc3ccc(N4CCOCC4)cc3)c(C)c2c1,6.7µM,i,nt,i,?,i
CCOC(=O)C1CCN(C(=O)COC(=O)c2ccc(Br)o2)CC1,i,i,i,i,i,i
Cc1ccc(Cn2ccnc2SCC(=O)Nc2ccc3c(c2)OCO3)cc1,i,nt,nt,nt,nt,nt
